Screening data deposited in PubChem BioAssay by National Center for Advancing Translational Sciences (NCATS).
HT1080 IDH1KD tx: qHTS for induction of synthetic lethality in tumor cells producing 2HG: qHTS for the HT-1080-IDH1KD cell line; Potency, µM (top dose mostly 46.1 µM), usual class: cytotoxic; HT-1080 IDH1 knockdown viability, ATP luminescence, 48 h; 2% of 360,000 active; AID 686971, 2013
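Viability of IDH1-knockdown HT-1080 fibrosarcoma cells was assessed by CellTiter-Glo after 48 h at 37 °C with titrated compound; concentration-effect curves were classified by fit quality and response size.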
HT1080-NT tox: qHTS for induction of synthetic lethality in tumor cells producing 2HG: qHTS for the HT-1080-NT fibrosarcoma cell line; HT-1080-NT fibrosarcoma viability, CellTiter-Glo ATP luminescence, 48 h; Potency, µM (titrated, usually from 46.1 µM), most hits filed as cytotoxic; 1.6% of 360,000 active; AID 686970, 2013;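 further: NT is the 2HG producing partner of a matched IDH1 knockdown line; nearly all actives have a fitted effect of over 55% in size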
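A 48-hour cytotoxicity screen used HT-1080-NT cells plated 2 hours before compound delivery. ATP-based CellTiter-Glo luminescence measured viability, normalized to DMSO and no-cell controls.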
KB-V1 cytotox: qHTS assay for MDR1-selective chemotherapeutics: Primary screen using the drug-selected MDR subline cells KB-V1; 3.4% of 400,000 active; Potency, µM (doses to about 46.1 µM), usual class: cytotoxic; KB-V1 MDR cells viability, CellTiter-Glo, 72 h; AID 1347076, 2019; further: nearly all actives have a fitted effect of over 60% in size
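Readout: CellTiter-Glo luminescence, 10 min after addition. Cells: KB-V1 MDR subline, 72 h at 37 degrees C with compound. Analysis: corrected, normalized data fitted to concentration-effect curves.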
KB-3-1 tox: qHTS assay for MDR1-selective chemotherapeutics: Primary screen using the parental adenocarcinoma cell KB-3-1. KB-3-1 viability, CellTiter-Glo ATP luminescence, 72 h. Potency, µM (titrated, usually from 46.1 µM), most hits filed as cytotoxic. 1.4% of 400,000 active. AID 1347075, 2019; further: nearly all actives have a fitted effect of over 60% in size
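Viability of parental KB-3-1 cells, measured by CellTiter-Glo luminescence, followed a 72 h incubation at 37 °C with pinned compounds in phenol-red-free DMEM containing 10% FBS.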
S2 tox: Viability Counterscreen for Primary qHTS for Inhibitors of ATXN expression; S2 cells (HEK-293 line with an ATXN2-luciferase reporter) viability, CellTiter-Fluor protease fluorescence, 24 h; Potency, µM (doses to about 56.7 µM), actives largely listed as cytotoxic; 0.49% of 400,000 active; further: nearly all actives have a fitted effect of over 40% in size
ATXN2 expr inh: Primary qHTS for Inhibitors of ATXN expression; AID 1745845, 2022; HEK-293 ATXN2-luciferase reporter, luminescence, 24 h; 0.72% of 360,000 active; Potency, µM (series often up to 57 µM), actives largely listed as inhibitors; further: nearly all actives have a fitted effect of over 55% in size
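qHTS (up to 57 uM final) was run with 24 h compound exposure of reporter cells at 37 °C. Each well was multiplexed: SteadyGlo luminescence measured ATXN2-luciferase expression after a fluorogenic Gly-Phe-AFC viability readout (25 uM final).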
Hits are given with their value; – = inactive; ? = inconclusive; · = not tested or not shown; ! = not active in a repeat; [ ] = remark or other dose. In the library only some 6.2% were active in any assay of this set; here they are far more common. The call rests on the fitted dose curve; in most records, active means well fitted curve in the direction sought with a large enough effect; inconclusive means small, poorly fitted or top-dose-only effect, or another doubt; inactive means no such curve, though single readings can be large; an effect the other way counts as inactive or inconclusive.

SMILES	HT1080 IDH1KD tx	HT1080-NT tox	KB-V1 cytotox	KB-3-1 tox	S2 tox	ATXN2 expr inh
Cc1ccc(C(=O)N2CCn3c4c(c5cc(C)ccc53)CCCC42)cc1 (stereo unspecified)	·	·	–	–	–	–
COc1ccc2c(c1)CCC1C2=NN(/C(C)=C\C(C)=O)C1c1ccc(F)cc1 (stereo unspecified)	–	–	–	–	–	·
CCOC(=O)c1ccccc1NC(=O)COC(=O)c1ccc(OCC(=O)N2CCOCC2)c(OCC)c1	–	–	2.59µM	–	–	–
CC1=CC(=O)C(C(C)=Nc2cccc(Cl)c2)C(=O)O1 (stereo unspecified)	–	–	–	–	–	–
O=C(CN1C(=O)C2(SCC(=O)N2c2ccc(F)c(F)c2)c2ccccc21)Nc1ccccc1F (stereo unspecified)	·	·	–	–	–	–
CCN(CC(=O)Nc1ccc(NC(C)=O)cc1)C(=O)c1ccc(C(=O)c2ccccc2)cc1	–	–	–	–	–	–
COc1ccc(/C=C2\SC(=S)N(CCCC(=O)N3CCN(C)CC3)C2=O)cc1	16µM	26µM	–	–	?	?
CCN(CC)S(=O)(=O)c1cc(C(=O)Nc2cccnc2)ccc1Cl	–	–[9.24 µM]	–	–	–	–
COc1ccc(/C=C/C(=O)c2c(C)nc3ccccn23)cc1	–	–	?	–	?	–
O=C(CCc1ccccc1)N1CCCN(C(=O)CCc2ccccc2)CC1	–	–	20.6µM	–	–	–
COCCn1c(-c2ccc(C)cc2)nc2oc3cc(OC)ccc3c(=O)c2c1=O	–	–	–	–	–	·
CC(C)(C)c1ccc(C(=O)C[n+]2cc(Br)cc(Br)c2)cc1	·	·	–	–	·	·
Cc1ccc(NC(=O)Cn2c(=O)n(CCc3ccccc3)c(=O)c3sc4ccccc4c32)cc1C	·	·	?	–	–	–
COc1ccc(N(CC(=O)Nc2cc(OC)cc(OC)c2)S(=O)(=O)c2c(C)noc2C)cc1	·	·	–	?	?	?
COc1cccc(/C=N/NC(=O)CCn2c3ccccc3c3ccccc32)c1	–	–	–	–	–	–
COc1ccc(OC)c(-c2cc(Cl)c3c(c2)CC(CNC(=O)[C@@H]2CCCN2C(C)=O)O3)c1 (stereo partly specified)	·	·	·	·	–	·
Cc1ccc(S(=O)(=O)N2CCCCC2C)cc1[N+](=O)[O-] (stereo unspecified)	–	–	–	–	–	–
Cc1ccccc1/C=N/Nc1ccnc2cc(Cl)ccc12	?	?	16µM	?	·	22µM
CC1CC(C)CN(S(=O)(=O)c2ccc(Oc3ccc([N+](=O)[O-])cc3)cc2)C1 (stereo unspecified)	–	–	13µM	?	–	–
CCCCOc1ccc2c(c1)/C(=C(\C(Cl)=C(Cl)Cl)[N+](=O)[O-])N2	–	–	21µM	?	–	–
CCOC(=O)Cc1ccc(NC(=O)N2CCOc3ccc(C)cc32)cc1	·	·	–	–	·	·
O=C(CN1CCCCC1)Nc1cccc(Oc2ccccc2)c1	–	–	–	–	–	–
Nc1ncnc2c1ncn2C1OC(COP(=O)(O)O)C(O)C1O (stereo unspecified)	?	7.31µM	–	–	–	–
COc1cccc(NC(c2nnc(-c3ccccc3)o2)c2ccc(F)cc2Cl)c1 (stereo unspecified)	·	·	–	–	–	–
O=C1/C(=C\c2ccc(Cl)c(Cl)c2)CN(C(=O)CCN2CCOCC2)C/C1=C/c1ccc(Cl)c(Cl)c1	5.2µM	5.2µM	?	3.7µM	6.7µM	6.7µM
SMILES	HT1080 IDH1KD tx	HT1080-NT tox	KB-V1 cytotox	KB-3-1 tox	S2 tox	ATXN2 expr inh
O=C1CCCC/C1=N\Nc1ccc(OCc2ccccc2)cc1	5.2µM	?	–	–	–	–
CC(=O)N1CCc2cc(Br)cc(S(=O)(=O)N3CCC(C(=O)Nc4cccc(C)c4C)CC3)c21	·	·	–	?	–	–
CS(=O)(=O)N(CC(=O)Nc1ccc2c(c1)OCO2)c1ccc(Cl)cc1	–	–	23µM	–	–	–
Cc1ccccc1-n1c(SCC(=O)N2CCN(c3ccccc3)CC2)nnc1-c1ccncc1	–	–	3.7µM	–	?	–
O=C(COc1ccccc1)N1CCN(S(=O)(=O)c2ccc(Br)cc2)CC1	–	–	–	–	–	·
Cc1csc(-c2nc3ccccc3n2C(C(=O)NC(C)(C)C)c2cc3ccccc3o2)c1 (stereo unspecified)	?	?	–	–	·	·
Cc1ccsc1/C=C1/SC(=O)N(CC(=O)N2CCOCC2)C1=O	–	–	–	–	–	–
COc1ccc(/C=C2/Sc3ccc(C(=O)NCCN4CCCCCC4)cc3NC2=O)cc1	–	–	?	–	28µM	·
O=C1CCCc2c1cc(-c1ccccc1)n2-c1ccccc1	?	?	12µM	16µM	–	–
Cc1ccc2c(c1)c1c3n2CCN(C(=O)CN2CCN(C)CC2)C3CCC1 (stereo unspecified)	?	23µM	21µM	?	–	–
O=C(CS(=O)c1ccc(C(F)(F)F)cc1[N+](=O)[O-])Oc1ccccc1 (stereo unspecified)	16µM	16µM	?	?	?	?
Oc1c(CN2CCc3ccccc3C2)cc(Cl)c2cccnc12	?	?	?	?	3.98µM	5.62µM
CCN(CC)S(=O)(=O)c1cccc(NC(=O)CC2CCCC2)c1	–	–	–	–	–	–
Nc1ncnc2c1ncn2[C@@H]1O[C@H](CO)C[C@H]1O	–	–	–	–	–	–
Oc1ccc(/C=N/n2c3ccccc3c3ccccc32)cc1	23.1µM	?	–	–	–	?
Cc1ccc(C(=O)NC(=S)Nc2ccc(S(=O)(=O)N3CCN(C)CC3)cc2)cc1	–	–	23.1µM	–	–	–
O=C(COc1ccccc1Br)NCCc1nc2ccccc2[nH]1	–	–	14.6µM!	–	?	–
COc1ccc(C(=O)N2c3ccccc3C(=O)OC2c2ccc3c(c2)OCO3)cc1 (stereo unspecified)	–	–	–	–	–	–
COc1ccc2[nH]cc(/C=C/C(=O)c3ccccc3)c2c1	18.4µM	18.4µM	–	–	·	–
Cc1ccc(/C=C/C(=O)N2CCCC(C)C2)cc1 (stereo unspecified)	–	–	16µM	–	–	–
COc1ccccc1-n1cnc(N)c1C(=O)c1ccccc1	26µM	?	–	–	–	–
